CYP2C9 inhib: blocks human cytochrome P450 2C9; 20% of 96,000 active; inhibition, % at 5 µM; P11712; CYP2C9 Supersomes, luciferin-H conversion, luminescence;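 active = blocking of liver enzyme CYP2C9 beyond about 50% at 5 µM, limit read from the data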
CYP2C9 activ: increases human cytochrome P450 2C9 activity. activation factor at 5 µM. AID 1024. P11712. recombinant CYP2C9, luciferin-H conversion, luminescence; hits give high values; factor 1 = untreated enzyme, 0 = blocked. 1.4% of 96,000 active;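 active = activation factor of 2 or more for CYP2C9 at a 5 µM dose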;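 also: 0 = sulfaphenazole-blocked wells and 1 = vehicle-only wells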
CYP2C19 inhib: human CYP2C19 inhibition. inhibition, % at 5 µM. P33261. 21% of 96,000 active. AID 778. CYP2C19 Supersomes, luciferin-H EGE luminescence, 30 min;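 active = CYP2C19 inhibition above a set limit at 5 µM in the primary screen, cut at about 50% in these data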;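 also: plate controls were negative control wells for no effect and 2.5 mM tranylcypromine positive control for full effect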
CYP2C19 activ: activators of human cytochrome P450 2C19; recombinant CYP2C19, luciferin-H EGE luminescence; hits give high values; 0 = fully inhibited enzyme, 1 = untreated enzyme; 96,000 tested, under 10 active; AID 1025; P33261; activation factor at 5 µM;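 active = activation factor of at least 2 at 5 µM in the primary screen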;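 also: 0 = wells with 2.5 mM tranylcypromine and 1 = vehicle-only wells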
PLAP act: activators of human placental alkaline phosphatase | purified PLAP enzyme, luminescent substrate read-out; hits give high values | 1.2% of 96,000 active | activation fold at 20 µM | P05187; in the data active = activation fold above about 2
Target sequence (P05187 whole entry, looked up): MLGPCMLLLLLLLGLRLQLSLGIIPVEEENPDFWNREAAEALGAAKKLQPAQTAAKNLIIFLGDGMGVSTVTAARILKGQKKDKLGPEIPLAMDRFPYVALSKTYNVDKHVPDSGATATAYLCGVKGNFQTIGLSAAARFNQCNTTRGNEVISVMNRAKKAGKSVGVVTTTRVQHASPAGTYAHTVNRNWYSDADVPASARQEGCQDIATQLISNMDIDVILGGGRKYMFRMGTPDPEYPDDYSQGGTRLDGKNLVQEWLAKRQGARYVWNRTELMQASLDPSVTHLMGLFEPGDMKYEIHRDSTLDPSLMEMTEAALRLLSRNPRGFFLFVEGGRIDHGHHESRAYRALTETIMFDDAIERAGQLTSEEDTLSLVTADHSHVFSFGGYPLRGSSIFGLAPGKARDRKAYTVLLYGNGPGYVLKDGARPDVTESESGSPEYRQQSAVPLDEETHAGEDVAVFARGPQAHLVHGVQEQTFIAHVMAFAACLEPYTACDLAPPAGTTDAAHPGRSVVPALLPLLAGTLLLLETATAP
* = called active by the depositor. These entries were drawn from the full list.

SMILES | CYP2C9 inhib | CYP2C9 activ | CYP2C19 inhib | CYP2C19 activ | PLAP act
CC(=O)Nc1cc2c(cc1C(C)=O)OCCO2 | 13.6 | 0.9 | 25.5 | 0.7 | 1
COc1ccccc1NC(=O)CCc1nc(-c2cccs2)no1 | 23.5 | 0.8 | 84.6* | 0.2 | 0.8
Clc1ccc(-n2nnnc2SCc2c(-c3ccccc3)nc3sccn23)cc1 | 89.0* | 0.1 | 24.9 | 0.8 | 1.2
CC1CN(S(=O)(=O)c2cccc(C(=O)OCC(=O)Nc3ccc4c(c3)OCO4)c2)CC(C)O1 (stereo not given) | 46.3 | 0.5 | 23.4 | 0.8 | 1.2
COc1ccc(N2CS(=O)(=O)/C(=C/N(C)C)C2=O)cc1 | -4.1 | 1 | -2.1 | 1 | 1.1
COc1cccc(NC(=O)Nc2ccc3c(c2)N(C)C(=O)CS3)c1 | -3.6 | 1 | 64.8* | 0.4 | 1.1
CCOC(=O)C1C(=O)CC(C)(O)C(C(=O)OCC)C1c1ccccc1OC (stereo not given) | -9.8 | 1.1 | -4.4 | 1 | 1
CCc1nn(C(C)C(=O)Nc2cccc(C)c2C)c(=O)c2cc3occc3n12 (stereo not given) | 66.4* | 0.3 | 70.6* | 0.3 | 1
Cc1ccc(-n2c(SCC(=O)Nc3cc(C)on3)nc3c([nH]c4ccccc43)c2=O)cc1 | 26.4 | 0.7 | 1.1 | 1 | 0.9
CC(=O)NCCCc1nc2ccccc2n1Cc1ccc(C)cc1 | 48.7 | 0.5 | 22.5 | 0.8 | 1.6
CCc1ccc(OCc2nc(-c3ccccn3)no2)c(Br)c1 | 73.9* | 0.3 | 94.8* | 0.1 | 1.4
COc1cc(COCC(O)CN2CCOCC2)cc(OC)c1OC (stereo not given) | -9.9 | 1.1 | 8.8 | 0.9 | 1
O=C(CNS(=O)(=O)c1ccc(F)cc1)N1CCN(c2ccccc2)CC1 | -8.3 | 1.1 | 17.6 | 0.8 | 0.8
COC(=O)c1ccc(NC(=O)CSCc2ccc(C)cc2)cc1 | 89.8* | 0.1 | 75.1* | 0.2 | 0.6
Cc1ccc(-n2c(C)cc(/C=N/NC(=O)CN(c3ccc(C)cc3C)S(C)(=O)=O)c2C)cc1 | 48.7 | 0.5 | 27.3 | 0.7 | 1.5
Cc1nn(-c2ccccc2)c2[nH]c(=O)c(CNCC3CCCO3)cc12 (stereo not given) | 6.0 | 0.9 | -7.0 | 1.1 | 1.1
O=S(=O)(Nc1cnc2ccccc2c1)N1CCCCCC1 | 13.2 | 0.9 | 57.4* | 0.4 | 1.4
CNc1sc(C(=O)c2cccs2)c(N)c1-c1nc2ccccc2s1 | 67.1* | 0.3 | 29.0 | 0.7 | 1
Cc1nn(-c2ccccc2)c2sc(C(=O)N(CC(=O)NC3CCCC3)Cc3ccco3)cc12 | 69.7* | 0.3 | 71.6* | 0.3 | 1.1
Cn1c(=O)[nH]c2sc3c(c2c1=O)CC(C)(C)OC3 | -5.0 | 1.1 | -8.2 | 1.1 | 0.9
c1ccc(-c2noc(C34CC5CC(CC(C5)C3)C4)n2)nc1 | -0.4 | 1 | -9.4 | 1.1 | 1.1
COC(=O)CSc1nnc(CNS(=O)(=O)c2ccc(Cl)cc2)n1C | 13.0 | 0.9 | -12.9 | 1.1 | 0.9
CCc1ccc(N2CC(C(=O)Nc3nnc(CC)s3)CC2=O)cc1 (stereo not given) | 25.8 | 0.7 | -17.8 | 1.2 | 1.3
O=C(O)c1cn(-c2ccccc2)nc1-c1ccncc1 | 18.1 | 0.8 | 7.9 | 0.9 | 0.9
O=C(C1CCCN1C(=O)c1cccs1)N1CCc2ccccc21 (stereo not given) | 17.9 | 0.8 | 53.9* | 0.5 | 1.2
SMILES | CYP2C9 inhib | CYP2C9 activ | CYP2C19 inhib | CYP2C19 activ | PLAP act
CCCOc1ccc(C(=O)N2CCCC2)cc1OC | -13.9 | 1.1 | 23.1 | 0.8 | 1.2
CSc1nnc(-c2sccc2OCc2ccccc2)n1C | 30.7 | 0.7 | 15.5 | 0.8 | 0.9
COc1ccc(NCc2nnc(SCC(=O)Nc3cc(C(F)(F)F)ccc3Cl)o2)cc1 | 79.6* | 0.2 | 82.2* | 0.2 | 2.3*
Cc1ccc(C(=O)N2CCSCC2)cc1 | 27.2 | 0.7 | 25.7 | 0.7 | 0.8
CCOC(=O)C(C)S(=O)(=O)c1ccc(C(F)(F)F)cn1 (stereo not given) | 0.8 | 1 | 53.8* | 0.5 | 1
O=C(NCCCCCCNC(=O)OC1CCS(=O)(=O)C1)OC1CCS(=O)(=O)C1 (stereo not given) | 1.0 | 1 | 4.0 | 1 | 1
CS(=O)(=O)N(CC(=O)NC1CC2CCC1C2)c1cccc(C(F)(F)F)c1 (stereo not given) | 22.4 | 0.8 | 43.0 | 0.6 | 1
O=C(CC1Nc2ccccc2NC1=O)NC1CCCCC1 (stereo not given) | -122.4 | 2.2* | 10.7 | 0.9 | 1.2
Cc1ccc(CNC(=O)c2ccc(NC(=O)CCS(=O)(=O)c3cccs3)cc2)cc1 | 30.2 | 0.7 | -3.0 | 1 | 0.8
O=S(=O)(c1cccc(-c2csc(-c3ccccc3)n2)c1)N1CCOCC1 | 61.2* | 0.4 | 47.3 | 0.5 | 1.5
OCCN1CCN(C(=S)c2ccc(Cl)c(Cl)c2)CC1 | -5.7 | 1.1 | 29.9 | 0.7 | 1.1
